PubChem BioAssay AID1159580 (chemical genetic matrix, 2015)
Hit rate of the full screen: of about 5,500 compounds, about 2,000 (36%) were called active. About 18% were inconclusive and are not listed. Rule as the data show it: active = normalized growth mostly below about 0.91 (no sharp cut-off); inconclusive = no clear call, values can overlap the other calls; inactive = mostly above about 0.92. This is one part of the list.

Test: chemical genetic growth profiling, strain panel (AID 1159580);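 also: tested at 20 µM; growth read once vehicle control cultures reached saturation at 30 °C; 1 = growth at the plate median or of vehicle wells; lower values mean less growth of the strain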
Conditions: growth OD

Measured: normalized growth

N#Cc1c(N)oc(-c2ccco2)c1-c1ccco1
inactive: S. cerevisiae deletion strains, locus YBR229C, strain ROT2, active compounds read low 0.975 | S. cerevisiae deletion strains, locus YDL101C, strain DUN1, active compounds read low 0.968 | S. cerevisiae deletion strains, locus YDL134C, strain PPH21, active compounds read low 0.947 | S. cerevisiae deletion strains, locus YDR150W, strain NUM1, active compounds read low 0.937 | S. cerevisiae deletion strains, locus YEL061C, strain CIN8, active compounds read low 0.947 | S. cerevisiae deletion strains, locus YGR078C, strain PAC10, active compounds read low 0.948 | S. cerevisiae deletion strains, locus YGR229C, strain SMI1, active compounds read low 0.994 | S. cerevisiae deletion strains, locus YHR087W, strain rtc3, active compounds read low 0.97 | S. cerevisiae deletion strains, locus YJR043C, strain POL32, active compounds read low 0.943 | S. cerevisiae deletion strains, locus YJR075W, strain HOC1, active compounds read low 0.949 | S. cerevisiae deletion strains, locus YKL190W, strain CNB1, active compounds read low 0.992 | S. cerevisiae deletion strains, locus YLR039C, strain RIC1, active compounds read low 0.981 | S. cerevisiae deletion strains, locus YLR058C, strain SHM2 (second series), active compounds read low 0.961 | S. cerevisiae deletion strains, locus YLR262C, strain YPT6, active compounds read low 0.999 | S. cerevisiae deletion strains, locus YML094W, strain GIM5, active compounds read low 0.875 | S. cerevisiae deletion strains, locus YMR219W, strain ESC1, active compounds read low 0.969 | S. cerevisiae deletion strains, locus YMR263W, strain SAP30, active compounds read low 0.917 | S. cerevisiae deletion strains, locus YNL153C, strain GIM3, active compounds read low 0.987 | S. cerevisiae deletion strains, locus YNL298W, strain CLA4 (second series), active compounds read low 0.888 | S. cerevisiae deletion strains, locus YNL322C, strain KRE1, active compounds read low 0.962 | S. cerevisiae deletion strains, locus YNR030W, strain Alg12, active compounds read low 0.903 | S. cerevisiae deletion strains, locus YOL006C, strain TOP1, active compounds read low 0.913 | S. cerevisiae deletion strains, locus YPL241C, strain CIN2, active compounds read low 0.873 | S. cerevisiae deletion strains, locus YPR135W, strain CTF4, active compounds read low 0.694 | S. cerevisiae strains, strain wild type, active compounds read low 0.984
active: S. cerevisiae deletion strains, locus YAL013W, strain DEP1, active compounds read low 0.893 | S. cerevisiae deletion strains, locus YHR030C, strain SLT2, active compounds read low 0.415 | S. cerevisiae deletion strains, locus YLR085C, strain ARP6, active compounds read low 0.626 | S. cerevisiae deletion strains, locus YPL055C, strain LGE1, active compounds read low 0.789
